Screening data as filed in PubChem BioAssay.
697 NFkB inh: inhibitors of PMA/ionomycin-induced NF-kB reporter, 697 cells, primary screen, B-cell NF-kB inhibitor project, cell-based, luminescence, uHTS; 697 B-cell NF-kB luciferase reporter, 16 h; 330,000 tested, 0.33% active; inhibition, % at 4 µM; in the data active = inhibition above about 35%
aSyn 5UTR inh: MLPCN primary screen, SNCA 5' untranslated region; alpha-synuclein 5'UTR reporter, inhibitor activity; inhibition, % (tested at 7.5 µM); AID 1813, 2009; 300,000 tested, 0.82% active; in the data active = inhibition above about 60%; inconclusive = no clear call, values can overlap the other calls;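 also: H4 neuroglioblastoma cells stably carrying SNCA 5'UTR luciferase fusion; 0% = DMSO wells and 100% = positive control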
Jurkat NFkB inh: inhibitors of induced NF-kB luciferase reporter, primary screen, TCR NF-kB activation inhibitor project, cell-based, luminescence, uHTS. Jurkat, PMA/ionomycin-induced NF-kB luciferase reporter. inhibition, % at 4 µM. 330,000 tested, 0.53% active; in the data active = inhibition above about 50%
TMEM16A act: TMEM16A chloride channel activators or potentiators, primary screen, cell-based, HTS. HEK293 TMEM16A/YFP-H148Q/I152L, iodide quench fluorescence; active compounds read low. B-score at 10 µM. 340,000 tested, 0.3% active. Anoctamin-1 (Mus musculus), Q8BHY3;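 active = fluorescence-ratio B-score plate-corrected deviation score at least 3 library SD below zero, with starting fluorescence score within 5 deviations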;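 also: channel opened by trigger with iodide after compound preincubation; score built on the fluorescence ratio of max minus min over baseline; more negative score means more quench and so TMEM16A activation or potentiation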
TMEM16A inh: TMEM16A chloride channel inhibitors, primary screen, cell-based, HTS. Anoctamin-1 (Mus musculus), Q8BHY3. HEK293 TMEM16A/YFP iodide influx fluorescence, ionomycin. normalized B-score (activity score, 25-100; higher = stronger inhibition) at 10 µM. 310,000 tested, 1.2% active;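 active = ratio plate-corrected score three or more library SD toward inhibition, starting fluorescence score within five deviations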;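 also: score derived from kinetic fluorescence span divided by baseline fluorescence per well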
KLF5 inh: KLF5 expression inhibitors, primary screen, DLD-1 cells, luminescence | DLD-1 KLF5 promoter-luciferase reporter | 290,000 tested, 0.23% active | inhibition, % at 5 µM;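 active = inhibition above a per-plate limit of that plate's mean compound inhibition plus 3 SD, cut at about 60% in these data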;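 also: 0% = DMSO wells and 100% = LY294002 at 200 µM; higher means less KLF5 promoter-driven luciferase light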
697 NFkB conf: PMA/ionomycin-induced NF-kB reporter inhibitors, 697 retest, confirmation, B-cell NF-kB inhibitor project, cell-based, luminescence, single concentration. shares compounds with 697 NFkB inh. 697 B-cell NF-kB luciferase, 16 h. inhibition, % at 4 µM. 2,000 tested, 35% active. AID 449746, 2010; in the data active = inhibition mostly above about 28%, no sharp cut-off; inactive = mostly below about 22%
* = called active by the depositor; i = inactive; u = inconclusive; x = no result given. Only some compounds are listed: those with a hit (about 2.5% of all), similar ones and a draw of the others.

SMILES	697 NFkB inh	aSyn 5UTR inh	Jurkat NFkB inh	TMEM16A act	TMEM16A inh	KLF5 inh	697 NFkB conf
CC(=O)Nc1ccc(S(=O)(=O)Oc2ccc3c(c2)C(C)=CC(C)(C)N3)cc1	i	8.6	-18.1	x	25*	-8.3	i
Cc1cc(C(=O)Cn2cc(C(F)(F)F)ccc2=O)c(C)n1-c1ccccc1	-17.9	22.8	15.8	i	i	-25.8	x
Cc1ccc(/C=C2\SC(=S)N(CCCC(=O)Nc3cccnc3)C2=O)cc1	90.1*	79.1*	18.2	i	i	57.0	99.3*
Cc1ccc(/C=C2\SC(=S)N(CCC(=O)NNC(=O)c3ccncc3)C2=O)cc1	43.8*	2.7	-5.5	i	i	-18.8	30.7*
Clc1ccc(SCc2nc3ccccc3[nH]2)cc1	-23.5	-112.1	-37.0	i	i	-94.9	x
CCOC(CNCc1cc(C)c2[nH]c3ccccc3c2c1C)OCC	x	x	x	i	x	x	x
CCc1noc(C)c1C(=O)Nc1ccc(Cl)c(S(=O)(=O)N2CCCCC2)c1	-20.6	12.8	18.3	i	i	x	x
CC(=O)c1c(C(C)=O)c(C)n(-c2cccc([N+](=O)[O-])c2)c1C	36.1*	8.6	24.3	i	i	-18.6	12.2
CCc1ccc(/C=C2/SC(=S)N(CCC(=O)Nc3ccc(C(=O)O)cc3)C2=O)cc1	76.9*	40.3	12.9	i	i	-19.8	71.9*
COc1cc(-c2c(C#N)c(N)nc3c2CCCC3)ccc1O	1.1	13.4	3.9	i	i	3.5	x
CC(C)C(=O)Nc1ccc(NC(=O)c2ccc3c(c2)OCO3)cc1	49.6*	-33.7	-12.5	i	i	-30.6	43.0*
CC(C)COP(=O)(OCC(C)C)C(Nc1ccccc1)c1ccc(F)cc1 (configuration not stated)	5.3	22.8	11.1	i	i	4.7	x
CC(/C=C1\SC(=S)N(CCC(=O)Nc2cccc(C(=O)O)c2)C1=O)=C\c1ccccc1	9.2	-12.4	9.6	i	i	6.3	x
Cc1ccc(NS(=O)(=O)c2ccc(Br)s2)cc1S(=O)(=O)N1CCOCC1	45.9*	-8.9	-8.7	i	i	-24.8	-7.8
CCN1C(=O)Nc2cccc3cccc1c23	37.4*	2.6	-4.7	i	i	x	36.3*
Cc1ccc(N=Nc2c(N)nn(-c3ccccc3)c2N)cc1	-318.1	-182.9	-4.7	i	i	-72.2	-81.0
COc1cc2c(cc1OC)-c1cc(Nc3ccccc3Br)nc(=O)n1CC2	35.2*	58.5	2.9	i	i	-39.4	10.1
O=C(O)c1ccc(N=Nc2c(O)[nH]c3cc(Cl)ccc23)cc1	-332.4	-294.4	-91.4	i	i	-150.1	-313.6
COc1ccc(-n2ncc3c(N4CCC(C(N)=O)CC4)ncnc32)cc1	59.8*	-124.1	-70.1	i	i	-75.9	45.0*
O=C(Nc1nc(-c2ccc(S(=O)(=O)N3CCCCCC3)cc2)cs1)c1cccs1	-4.8	-3.7	-1.1	i	i	-30.0	x
O=C(Nc1nnc(SCC(=O)N2CCCc3ccccc32)s1)c1cccc2ccccc12	6.4	-20.0	-7.3	i	i	0.8	x
CC(C)Cc1nnc(NC(=O)c2ccc3c(c2)OCCO3)s1	-268.0	x	-128.2	i	x	x	-193.4
CC(=O)c1cn(C2OC(CO)C3OC(C)(C)OC32)c(=O)n(C)c1=O (configuration not stated)	-26.6	-11.9	-28.1	i	i	x	x
CCOC(=O)Cc1csc(NC(=S)NC(=O)c2ccc(Cl)cc2)n1	44.8*	3.0	9.0	i	i	-15.6	76.2*
Cc1cc(NC(=O)c2ccccc2)nc2c1c(=O)oc1ccccc12	35.0*	-32.8	-6.2	i	i	-19.9	9.5
SMILES	697 NFkB inh	aSyn 5UTR inh	Jurkat NFkB inh	TMEM16A act	TMEM16A inh	KLF5 inh	697 NFkB conf
Cc1cccc(CN2CCc3c([nH]c4ccccc34)C2C(C)(C)C)n1 (configuration not stated)	-2.5	4.7	-10.7	i	i	-22.6	x
OC(c1ccccc1)C(O)C(c1ccccc1)N1CCCCC1 (configuration not stated)	x	x	x	i	x	x	x
COc1ccc(/C=C2\SC(=S)N(CCC(=O)Nc3ccc(C(=O)O)cc3)C2=O)cc1	43.6*	-5.2	-18.9	i	i	-15.8	59.8*
CSc1nc(O)c(/C=C2\C=Nc3ccccc32)[nH]1	-37.4	-221.3	-40.3	i	i	-35.7	x
Cc1ccc(S(=O)(=O)N2c3ccccc3CC2C)cc1 (configuration not stated)	-5.4	8.5	10.4	i	i	-32.9	x
CSCCC(NC(=O)OC(C)(C)C)C(=O)Oc1ccc2c(=O)c(-c3ccc4c(c3)OCCO4)coc2c1 (configuration not stated)	-265.4	x	-96.9	i	i	-124.8	-252.7
CC(=O)c1c(O)cc(O)cc1CC(=O)O	14.0	-5.1	2.6	i	i	-17.8	x
O=C(Nc1ncc([N+](=O)[O-])s1)c1cccc([N+](=O)[O-])c1	-449.9	31.7	-71.7	-4.64*	100*	-74.0	-444.5
O=C1N[C@@H](Cc2cn(S(=O)(=O)c3ccccc3)c3ccccc23)C(=O)N[C@H]1Cc1ccccc1	37.6*	4.8	13.4	i	i	x	16.3
CC(C)(CNC(=O)C1CCCN1C(=O)c1cccs1)N1CCOCC1 (configuration not stated)	56.8*	-7.6	-1.2	i	i	-62.4	-6.6
COc1cccc(C2C(C#N)=C(N)OC(C(C)(C)C)=C2C#N)c1 (configuration not stated)	35.6*	-114.6	7.2	i	i	6.2	4.5
Cc1ccc(C(=O)N2CCc3cc4c(cc3C2C)OCCCO4)cc1 (configuration not stated)	4.2	21.6	21.3	i	i	-24.1	x
CCOC(=O)C1CCN(c2ncnc3c2cnn3-c2ccc(OC)cc2)CC1	47.1*	x	-4.1	i	i	-3.1	36.5*
CCOC(=O)C1CCN(c2cc3c(cc2NC(=O)c2ccc(OC)c(OC)c2)n(C)c(=O)n3C)CC1	22.8	-39.5	-6.4	i	i	-7.1	x
O=C(O)c1ccccc1N=Cc1c(O)n(-c2nccs2)c(=O)c2ccccc12	41.7*	-3.9	18.9	i	i	-14.7	12.2
